Screens as filed in PubChem.
Only some compounds are listed: those with a hit (about 2.7% of all), similar ones and a draw of the others.
PP1 counter = PP1-alpha phosphatase inhibitors, primary screen, counter-screen for PP5 inhibitor project, biochemical, fluorescence, OMFP substrate, single point; purified PP1alpha; inhibition, % at 6.7 µM; 320,000 tested, 0.9% active; AID 2235, 2010;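 active = inhibition above the mean inhibition of all tested compounds plus 3 SD, computed separately for each screening campaign, cut at about 15% in these data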
PREPL inh = PREPL enzyme inhibitors, primary screen, biochemical, fluorescence polarization | Prolyl endopeptidase-like (Homo sapiens), Q4J6C6 | recombinant PREPL, fluorescence polarization activity-based probe | 320,000 tested, 0.68% active | inhibition, % at 5.96 µM; in the data active = inhibition above about 43%
Target sequence (Q4J6C6 whole entry, looked up): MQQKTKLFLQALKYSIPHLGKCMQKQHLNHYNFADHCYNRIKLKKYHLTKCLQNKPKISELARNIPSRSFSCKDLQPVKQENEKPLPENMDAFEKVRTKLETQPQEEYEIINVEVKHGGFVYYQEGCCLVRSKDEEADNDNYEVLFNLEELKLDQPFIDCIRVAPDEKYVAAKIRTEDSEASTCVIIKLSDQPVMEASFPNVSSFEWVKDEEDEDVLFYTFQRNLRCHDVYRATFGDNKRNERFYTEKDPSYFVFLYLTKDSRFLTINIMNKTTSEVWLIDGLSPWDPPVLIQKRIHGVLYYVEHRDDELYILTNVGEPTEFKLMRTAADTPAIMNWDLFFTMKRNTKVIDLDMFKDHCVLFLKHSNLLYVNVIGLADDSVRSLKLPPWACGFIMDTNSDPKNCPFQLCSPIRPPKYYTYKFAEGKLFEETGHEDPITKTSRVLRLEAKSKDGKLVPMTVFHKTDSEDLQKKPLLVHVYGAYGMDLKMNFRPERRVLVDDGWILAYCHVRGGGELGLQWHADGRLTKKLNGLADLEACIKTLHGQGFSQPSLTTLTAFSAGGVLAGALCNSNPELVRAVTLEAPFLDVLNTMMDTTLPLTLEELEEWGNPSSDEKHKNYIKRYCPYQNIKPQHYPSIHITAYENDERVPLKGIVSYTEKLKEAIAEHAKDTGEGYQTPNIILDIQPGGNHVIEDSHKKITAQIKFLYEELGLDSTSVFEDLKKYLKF
ANO1 activ = TMEM16A chloride channel activators or potentiators, primary screen, cell-based, HTS; B-score at 10 µM; HEK293 TMEM16A/YFP-H148Q/I152L, iodide quench fluorescence; stronger effect = lower value; AID 623877, 2012; Anoctamin-1 (Mus musculus), Q8BHY3; 340,000 tested, 0.3% active;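 active = fluorescence-ratio B-score plate-corrected deviation score at least 3 library SD below zero, with starting fluorescence score within 5 deviations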;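 note: channel opened by trigger with iodide after compound preincubation; score built on the fluorescence ratio of max minus min over baseline; more negative score means more quench and so TMEM16A activation or potentiation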
DNA FID counter = compounds displacing fluorescent DNA intercalator, primary screen, artefact control for HCV NS3 helicase inhibitor project, biochemical, FID fluorescence; AID 1845, 2009; DNA fluorescent intercalator displacement; inhibition, % at 7.9 µM; 290,000 tested, 0.17% active; in the data active = inhibition above about 37%;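 note: higher means more ethidium bromide displaced from hairpin DNA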
PP5 primary = PP5 phosphatase inhibitors, primary screen, biochemical, fluorescence. Serine/threonine-protein phosphatase 5 (Homo sapiens), P53041. purified PP5c, OMFP substrate fluorescence. inhibition, % at 6.7 µM. 320,000 tested, 0.18% active. AID 1987, 2009;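 active = inhibition above the campaign's mean inhibition across all tested compounds plus 3 SD, cut at about 9.5% in these data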
ANO1 block = TMEM16A chloride channel inhibitors, primary screen, cell-based, HTS. HEK293 TMEM16A/YFP iodide influx fluorescence, ionomycin. normalized B-score (activity score, 25-100; higher = stronger inhibition) at 10 µM. 310,000 tested, 1.2% active;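 active = ratio plate-corrected score three or more library SD toward inhibition, starting fluorescence score within five deviations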;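 note: score derived from kinetic fluorescence span divided by baseline fluorescence per well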
TMEM16A reconf = TMEM16A chloride channel inhibitors, confirmation, cell-based, re-confirmation; shares compounds with ANO1 block; HEK293 TMEM16A/YFP-H148Q, iodide quench fluorescence; ionomycin added to raise cell calcium; inhibition, % at 10 µM; 2,300 tested, 39% active; AID 652189, 2013;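 active = mean duplicate percent inhibition, scaled so buffer wells are 0 and the reference blocker 100, over three buffer SD above buffer mean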
TMEM16A Ca cntr = calcium mobilization in TMEM16A/YFP HEK293 cells, confirmation, counter-screen for TMEM16A inhibitor project. shares compounds with ANO1 block. Fluo4 calcium mobilization. calcium response (% of ionomycin), % at 10 µM. 2,300 tested, 2% active;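 active = duplicate-averaged calcium signal over 20% of the ionomycin maximum, relative to buffer baseline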;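 note: each well's signal is peak minus trough fluorescence divided by its pre-addition baseline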
Parental YFP cnt = iodide YFP quench changes in parental YFP-HEK293, counter-screen for TMEM16A inhibitor project, cell-based. shares compounds with ANO1 block. ionomycin. YFP ratio F(max-min)/F0 at 10 µM. 2,300 tested, under 10 active. AID 652233, 2013;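 active = yellow fluorescent protein signal ratio exceeding the buffer control mean by over 5 SD of those controls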;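 note: ratio is mean of duplicate wells from kinetic YFP trace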
ClC-1 inh = ClC-1 chloride channel inhibition, selectivity assay for TMEM16A inhibitor project, cell-based, voltage-dependent ClC-1; ratio percent, % at 10 µM; shares compounds with ANO1 block; 2,300 tested, under 10 active; CHO ClC-1-YFP, iodide influx fluorescence quench; iodide control reads 0, buffer control 100;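 active = duplicate-mean ratio percent above the mean of iodide-only control wells, which defines zero, plus 5 of their SD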;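 note: higher percent means stronger block of ClC-1 iodide influx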
A number is an active result; - = inactive; . = no result given.

SMILES	PP1 counter	PREPL inh	ANO1 activ	DNA FID counter	PP5 primary	ANO1 block	TMEM16A reconf	TMEM16A Ca cntr	Parental YFP cnt	ClC-1 inh
Cc1ccc(S(=O)(=O)N2CCN(C(=O)CCC(=O)NCc3cccc(C(F)(F)F)c3)CC2)cc1	-	-	-	.	-	25	-	-	-	-
O=C(NCCc1ccccc1)C(c1cccs1)N(C(=O)c1csnn1)C1CC1 (stereo not drawn)	-	-	-	-	-	25	-	-	-	-
C[N+](C)(CCOc1ccccc1)Cc1ccccc1	.	.	-	.	.	.	.	.	.	.
Cc1cc(C)cc(NC(=O)COC(=O)CCn2c(C)csc2=O)c1	-	-	-	.	-	.	.	.	.	.
Oc1ccccc1-c1cc(C(F)(F)C(F)F)[nH]n1	-	-	-	-	-	100	-	-	-	-
CC1(C)CC2CC(C)(CN2S(=O)(=O)c2ccc(N)cc2)C1 (stereo not drawn)	-	-	-	-	-	25	-	-	-	-
Cc1nc(NCCc2ccc(S(N)(=O)=O)cc2)c2c3c(sc2n1)CCC3	-	-	-	-	-	-	.	.	.	.
Fc1ccc(COc2ccc(Br)cc2CNCc2ccncc2)cc1	-	-	-	-	-	-	.	.	.	.
Cc1cc(C)cc(NC(=O)CSc2nc3nc(C)cc(C)n3n2)c1	-	-	-	.	-	.	.	.	.	.
O=C(C1CCCCN1S(=O)(=O)c1ccccc1)N1CCN(Cc2ccccc2)CC1 (stereo not drawn)	-	-	-	-	-	25	-	-	-	-
N#CC1(Nc2ccc([N+](=O)[O-])cc2)CCCC1	.	.	-	.	.	.	.	.	.	.
CS(=O)(=O)N1CCc2cc(-c3csc(NC(=O)Cc4cccs4)n3)ccc21	-	-	-	-	-	25	31.0%	-	-	-
O=c1c(Br)ccc(Br)cc1Br	.	.	-	.	.	.	.	.	.	.
NS(=O)(=O)c1cc2c(cc1Cl)NC(Cc1ccccc1)NS2(=O)=O (stereo not drawn)	-	-	-	-	-	-	-	-	-	-
COCCN(C(=O)c1ccc(C)c(S(=O)(=O)N2CCOCC2)c1)c1c(N)n(CC(C)C)c(=O)[nH]c1=O	.	.	-	.	.	.	.	.	.	.
CCCC/C(O)=C1\C(=O)CC(C)(C)CC1=Nc1ccccc1OC	-	-	-	-	-	25	-	-	-	-
C=CCn1c(SCC(=O)NC23CC4CC(CC(C4)C2)C3)nc2cc(C(=O)O)ccc2c1=O	-	-	-	-	-	-	.	.	.	.
CCCC1=[N+](CC(=O)c2ccc(Br)cc2)CCn2cccc21	-	-	-	-	-	-	.	.	.	.
O=C(Nc1nnc(CSCc2ccc(Cl)cc2)s1)c1cccc([N+](=O)[O-])c1	-	-	-	-	-	25	-	-	-	-
COC(=O)c1cc(CSc2nc3ccccc3[nH]2)oc1C	-	-	-	-	-	25	21.5%	-	-	-
CCOc1ccc(NC(=O)c2ccc(CN3CCc4ccccc4C3)cc2)cc1	-	-	-	-	-	-	.	.	.	.
Cc1nn(C)cc1/C=N\NC(=O)c1csc2c1CCCC2	-	-	-	-	-	-	.	.	.	.
CC(/C=N/NC(=O)c1ccc(Cn2cc([N+](=O)[O-])cn2)o1)=C\c1ccccc1	-	-	-	-	-	-	.	.	.	.
Cc1cccc(NC(=O)c2ccc(CN3CCN(Cc4ccccc4)CC3)cc2)c1	-	-	-	-	-	25	-	-	-	-
O=C1CC(SC(=NCc2ccc3c(c2)OCO3)Nc2ccccc2)C(=O)N1c1ccccc1 (stereo not drawn)	-	-	-	-	-	-	.	.	.	.
SMILES	PP1 counter	PREPL inh	ANO1 activ	DNA FID counter	PP5 primary	ANO1 block	TMEM16A reconf	TMEM16A Ca cntr	Parental YFP cnt	ClC-1 inh
Cc1nc2ccc(NC(=O)c3sccc3C)cc2s1	-	-	-	-	-	25	-	-	-	-
CCOC(=O)c1sc2nc(C)nc(NCc3ccc(F)cc3)c2c1C	-	-	-	-	-	100	-	-	-	-
O=C(Nc1nc(-c2ccc(F)cc2)cs1)C1CCN(C(=O)c2ccc(F)cc2)CC1	-	-	-	.	-	25	18.5%	-	-	-
COc1ccc(C(=O)N/N=C/c2ccc(N(C)c3ccccc3)cc2)cc1	-	-	-	.	-	25	-	-	-	-
Cn1c(=O)c(/C=C/c2ccccc2)nc2ccccc21	-	-	-	-	-	-	.	.	.	.
O=c1[nH]c2ccccc2n1CCCSCCCn1c(=O)[nH]c2ccccc21	-	-	-	-	-	100	38.5%	-	-	-
Cn1cccc1C1C=C(c2ccc(C(C)(C)C)cc2)Nc2ncnn21 (stereo not drawn)	-	-	-	.	-	100	49.5%	-	-	-
CCOC(=O)NCc1ccc2c(c1)cc(C)n2C	-	-	-	-	-	-	.	.	.	.
c1coc(CNc2nc3nonc3nc2NCc2ccco2)c1	-	-	-	-	-	25	-	-	-	-
COc1ccccc1Nc1nnc(SCC(=O)Nc2nc(-c3ccc(F)cc3)cs2)s1	-	-	-	-	-	-	.	.	.	.
CCCCOc1ccc(C(=O)N2CC(C)OC(C)C2)cc1 (stereo not drawn)	-	-	-	-	-	-	-	-	-	-
Nc1cccc(C(=O)OCC(=O)Nc2cccc3c2C(=O)c2ccccc2C3=O)c1	-	-	-	-	-	-	.	.	.	.
O=C(CSc1nnnn1C1CCCCC1)Nc1ccccc1F	-	-	-	-	-	-	.	.	.	.
Cc1ccc(CC(=O)Nc2ncc([N+](=O)[O-])s2)cc1	-	-	-	-	-	-	.	.	.	.
Cc1cc(C)cc(OCC(=O)OCc2nnc(-c3ccccc3)o2)c1	-	-	-	-	-	-	.	.	.	.
Cc1cccc(N(C)S(=O)(=O)c2ccc(-c3cc(C)no3)s2)c1	-	-	-	-	-	25	-	-	-	-
